ChEMBL document CHEMBL1961873, “Compounds: GSK PKIS; Assays: Nanosyn kinase panel” (2012)

Experiments:
[1] = biological target: T1, Muscle, skeletal receptor tyrosine-protein kinase (Homo sapiens) (UniProt O15146); conditions: at 1 µM;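 note: reported value is the mean percent inhibition of MuSK kinase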
T1 sequence (whole entry): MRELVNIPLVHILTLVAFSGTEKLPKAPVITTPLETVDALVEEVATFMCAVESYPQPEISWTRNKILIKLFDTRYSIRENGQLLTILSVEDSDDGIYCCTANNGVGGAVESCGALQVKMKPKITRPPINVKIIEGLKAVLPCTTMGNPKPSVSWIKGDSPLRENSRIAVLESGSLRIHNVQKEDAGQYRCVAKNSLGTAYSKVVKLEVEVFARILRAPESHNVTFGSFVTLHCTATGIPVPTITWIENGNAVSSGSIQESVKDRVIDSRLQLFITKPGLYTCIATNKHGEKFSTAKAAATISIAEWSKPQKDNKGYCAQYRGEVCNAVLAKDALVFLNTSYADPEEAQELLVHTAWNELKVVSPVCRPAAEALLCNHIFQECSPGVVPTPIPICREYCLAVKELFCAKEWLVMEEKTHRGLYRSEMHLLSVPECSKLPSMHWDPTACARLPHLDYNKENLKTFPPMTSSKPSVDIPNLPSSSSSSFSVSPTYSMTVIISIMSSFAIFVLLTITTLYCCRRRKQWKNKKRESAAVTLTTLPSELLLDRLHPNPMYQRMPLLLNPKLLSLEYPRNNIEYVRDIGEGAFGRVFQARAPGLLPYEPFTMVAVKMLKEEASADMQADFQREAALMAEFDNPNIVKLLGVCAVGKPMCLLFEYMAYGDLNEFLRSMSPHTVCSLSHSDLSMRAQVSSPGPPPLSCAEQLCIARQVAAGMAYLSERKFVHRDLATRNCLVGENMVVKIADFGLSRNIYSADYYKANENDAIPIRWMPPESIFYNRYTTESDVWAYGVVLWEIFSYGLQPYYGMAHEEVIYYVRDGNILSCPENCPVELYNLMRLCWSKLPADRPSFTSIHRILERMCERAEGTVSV

[2] = biological target: Platelet-derived growth factor receptor alpha (Homo sapiens) (UniProt P16234); conditions: at 0.1 µM
[3] = biological target: Platelet-derived growth factor receptor alpha (Homo sapiens) (UniProt P16234); conditions: at 1 µM
[4] = tested on: Platelet-derived growth factor receptor alpha (Homo sapiens), P16234 [D842V]; conditions: at 0.1 µM
[5] = tested on: Platelet-derived growth factor receptor alpha (Homo sapiens), P16234 [D842V]; conditions: at 1 µM
[6] = tested on: Platelet-derived growth factor receptor alpha (Homo sapiens), P16234 [T674I]; conditions: at 0.1 µM
[7] = tested on: Platelet-derived growth factor receptor alpha (Homo sapiens), P16234 [T674I]; conditions: at 1 µM
[8] = tested on: Platelet-derived growth factor receptor alpha (Homo sapiens), P16234 [V561D]; conditions: at 0.1 µM
[9] = tested on: Platelet-derived growth factor receptor alpha (Homo sapiens), P16234 [V561D]; conditions: at 1 µM
[10] = biological target: Platelet-derived growth factor receptor beta (Homo sapiens) (UniProt P09619); conditions: at 0.1 µM
[11] = biological target: Platelet-derived growth factor receptor beta (Homo sapiens) (UniProt P09619); conditions: at 1 µM
[12] = biological target: Tyrosine-protein kinase FRK (Homo sapiens) (UniProt P42685); conditions: at 0.1 µM
[13] = biological target: Tyrosine-protein kinase FRK (Homo sapiens) (UniProt P42685); conditions: at 1 µM
[14] = biological target: Protein-tyrosine kinase 2-beta (Homo sapiens) (UniProt Q14289); conditions: at 0.1 µM
[15] = biological target: Protein-tyrosine kinase 2-beta (Homo sapiens) (UniProt Q14289); conditions: at 1 µM
[16] = biological target: Proto-oncogene tyrosine-protein kinase receptor Ret (Homo sapiens) (UniProt P07949); conditions: at 0.1 µM
[17] = biological target: Proto-oncogene tyrosine-protein kinase receptor Ret (Homo sapiens) (UniProt P07949); conditions: at 1 µM
[18] = tested on: Proto-oncogene tyrosine-protein kinase receptor Ret (Homo sapiens), P07949 [V804L]; conditions: at 0.1 µM
[19] = tested on: Proto-oncogene tyrosine-protein kinase receptor Ret (Homo sapiens), P07949 [V804L]; conditions: at 1 µM
[20] = tested on: Proto-oncogene tyrosine-protein kinase receptor Ret (Homo sapiens), P07949 [Y791F]; conditions: at 0.1 µM
Proto-oncogene tyrosine-protein kinase receptor Ret (Homo sapiens), P07949 [Y791F], sequence (P07949 whole entry Y791F): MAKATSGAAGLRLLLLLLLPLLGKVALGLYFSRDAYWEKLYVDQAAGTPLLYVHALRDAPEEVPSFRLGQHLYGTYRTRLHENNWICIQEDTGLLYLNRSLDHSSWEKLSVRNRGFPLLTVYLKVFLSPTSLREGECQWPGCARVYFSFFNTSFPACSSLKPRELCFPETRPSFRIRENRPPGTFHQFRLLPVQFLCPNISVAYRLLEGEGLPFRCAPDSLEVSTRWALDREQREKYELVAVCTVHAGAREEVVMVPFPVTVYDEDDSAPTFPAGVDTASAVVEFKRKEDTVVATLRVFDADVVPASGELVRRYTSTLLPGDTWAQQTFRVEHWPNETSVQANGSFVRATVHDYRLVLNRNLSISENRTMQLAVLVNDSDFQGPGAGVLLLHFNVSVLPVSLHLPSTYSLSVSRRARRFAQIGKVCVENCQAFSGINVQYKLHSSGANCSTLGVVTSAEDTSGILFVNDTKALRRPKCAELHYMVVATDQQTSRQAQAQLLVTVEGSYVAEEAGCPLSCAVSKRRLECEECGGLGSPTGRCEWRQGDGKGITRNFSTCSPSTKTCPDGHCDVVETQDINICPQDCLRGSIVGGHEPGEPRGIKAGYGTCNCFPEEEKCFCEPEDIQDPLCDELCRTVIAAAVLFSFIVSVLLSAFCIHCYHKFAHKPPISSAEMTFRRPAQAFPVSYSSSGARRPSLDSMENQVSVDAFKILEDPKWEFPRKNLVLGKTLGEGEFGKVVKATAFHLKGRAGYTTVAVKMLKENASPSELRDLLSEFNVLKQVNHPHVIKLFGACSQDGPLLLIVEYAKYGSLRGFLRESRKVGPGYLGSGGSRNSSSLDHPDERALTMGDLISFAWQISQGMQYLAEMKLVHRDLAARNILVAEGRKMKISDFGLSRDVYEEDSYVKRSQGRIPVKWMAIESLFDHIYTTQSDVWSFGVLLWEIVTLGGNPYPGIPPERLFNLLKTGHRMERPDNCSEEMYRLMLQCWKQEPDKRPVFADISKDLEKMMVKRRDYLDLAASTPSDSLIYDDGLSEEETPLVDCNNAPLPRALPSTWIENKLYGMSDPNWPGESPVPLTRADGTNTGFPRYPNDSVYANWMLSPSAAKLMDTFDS

Platelet-derived growth factor receptor beta (Homo sapiens), sequence (P09619 whole entry): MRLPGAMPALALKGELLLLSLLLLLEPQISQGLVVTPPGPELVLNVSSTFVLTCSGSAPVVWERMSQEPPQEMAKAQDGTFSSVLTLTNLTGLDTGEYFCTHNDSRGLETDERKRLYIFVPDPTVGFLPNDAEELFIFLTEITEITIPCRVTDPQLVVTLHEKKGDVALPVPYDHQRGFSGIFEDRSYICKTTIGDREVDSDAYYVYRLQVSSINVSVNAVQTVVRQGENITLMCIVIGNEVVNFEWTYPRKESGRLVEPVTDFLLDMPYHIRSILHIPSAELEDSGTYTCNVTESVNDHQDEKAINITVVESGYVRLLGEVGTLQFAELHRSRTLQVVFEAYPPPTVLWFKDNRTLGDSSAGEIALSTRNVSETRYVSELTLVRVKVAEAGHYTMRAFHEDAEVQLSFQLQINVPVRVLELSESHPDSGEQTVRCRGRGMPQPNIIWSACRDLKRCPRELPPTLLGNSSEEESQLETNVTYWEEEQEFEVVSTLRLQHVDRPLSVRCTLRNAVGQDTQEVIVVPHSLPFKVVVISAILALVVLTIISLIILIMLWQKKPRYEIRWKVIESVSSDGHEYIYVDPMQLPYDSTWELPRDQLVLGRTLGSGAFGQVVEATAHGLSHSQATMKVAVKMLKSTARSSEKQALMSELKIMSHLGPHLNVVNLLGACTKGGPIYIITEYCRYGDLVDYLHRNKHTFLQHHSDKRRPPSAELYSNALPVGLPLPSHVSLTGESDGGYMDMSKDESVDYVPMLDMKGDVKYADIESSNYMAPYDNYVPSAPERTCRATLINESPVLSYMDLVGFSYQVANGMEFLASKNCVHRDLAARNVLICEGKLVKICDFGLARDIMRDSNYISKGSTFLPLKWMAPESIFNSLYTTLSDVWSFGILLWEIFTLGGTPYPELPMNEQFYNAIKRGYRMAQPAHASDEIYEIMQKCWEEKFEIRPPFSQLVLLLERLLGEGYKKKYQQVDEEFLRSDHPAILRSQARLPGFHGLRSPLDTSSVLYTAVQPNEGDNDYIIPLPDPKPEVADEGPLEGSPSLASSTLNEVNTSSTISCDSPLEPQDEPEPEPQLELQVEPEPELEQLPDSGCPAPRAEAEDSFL
Proto-oncogene tyrosine-protein kinase receptor Ret (Homo sapiens), P07949 [V804L], sequence (P07949 whole entry V804L): as the sequence (P07949 whole entry Y791F) above, with F791Y, V804L counted along it
Protein-tyrosine kinase 2-beta (Homo sapiens), sequence (Q14289 whole entry, looked up): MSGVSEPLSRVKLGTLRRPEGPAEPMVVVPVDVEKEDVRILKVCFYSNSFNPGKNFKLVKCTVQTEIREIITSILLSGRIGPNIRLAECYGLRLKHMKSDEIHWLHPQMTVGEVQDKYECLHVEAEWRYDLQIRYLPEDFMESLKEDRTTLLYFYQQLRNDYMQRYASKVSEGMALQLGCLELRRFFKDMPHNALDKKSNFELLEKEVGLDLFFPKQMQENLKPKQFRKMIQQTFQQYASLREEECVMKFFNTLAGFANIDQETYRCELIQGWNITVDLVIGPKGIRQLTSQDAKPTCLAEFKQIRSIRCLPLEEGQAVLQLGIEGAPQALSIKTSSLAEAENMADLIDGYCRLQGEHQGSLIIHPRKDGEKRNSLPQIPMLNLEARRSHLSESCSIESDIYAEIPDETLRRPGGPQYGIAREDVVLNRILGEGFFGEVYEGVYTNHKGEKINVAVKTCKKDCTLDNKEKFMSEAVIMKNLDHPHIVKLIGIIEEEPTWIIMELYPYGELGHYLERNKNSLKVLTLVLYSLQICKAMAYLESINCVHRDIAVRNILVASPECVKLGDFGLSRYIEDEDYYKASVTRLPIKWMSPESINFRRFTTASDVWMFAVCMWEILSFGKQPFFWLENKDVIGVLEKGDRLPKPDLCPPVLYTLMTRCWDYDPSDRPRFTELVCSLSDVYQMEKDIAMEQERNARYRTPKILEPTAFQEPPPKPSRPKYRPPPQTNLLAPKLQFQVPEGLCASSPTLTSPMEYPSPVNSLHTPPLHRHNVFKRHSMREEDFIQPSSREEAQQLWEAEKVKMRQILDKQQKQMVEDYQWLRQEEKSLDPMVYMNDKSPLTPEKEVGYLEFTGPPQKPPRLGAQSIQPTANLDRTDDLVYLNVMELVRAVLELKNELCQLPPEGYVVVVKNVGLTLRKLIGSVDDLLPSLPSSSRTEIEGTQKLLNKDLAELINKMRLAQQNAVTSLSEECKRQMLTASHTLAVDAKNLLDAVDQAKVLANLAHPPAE
Tyrosine-protein kinase FRK (Homo sapiens), sequence (P42685 whole entry): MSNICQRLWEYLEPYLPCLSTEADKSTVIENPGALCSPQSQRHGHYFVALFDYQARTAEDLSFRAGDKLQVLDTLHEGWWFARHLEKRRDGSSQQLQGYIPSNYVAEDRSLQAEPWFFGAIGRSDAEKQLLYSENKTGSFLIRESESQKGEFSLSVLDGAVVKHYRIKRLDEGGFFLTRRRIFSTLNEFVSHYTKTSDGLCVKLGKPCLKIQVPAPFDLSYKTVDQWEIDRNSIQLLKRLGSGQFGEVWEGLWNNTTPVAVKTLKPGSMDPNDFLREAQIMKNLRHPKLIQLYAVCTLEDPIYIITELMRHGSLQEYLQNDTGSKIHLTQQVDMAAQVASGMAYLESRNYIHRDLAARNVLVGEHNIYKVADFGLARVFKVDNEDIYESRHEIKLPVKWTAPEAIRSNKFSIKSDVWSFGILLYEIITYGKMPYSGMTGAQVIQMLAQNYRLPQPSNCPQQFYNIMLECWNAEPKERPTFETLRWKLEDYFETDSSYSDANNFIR

Compound	inhibition [1]	inhibition [2]	inhibition [3]	inhibition [4]	inhibition [5]	inhibition [6]	inhibition [7]	inhibition [8]	inhibition [9]	inhibition [10]	inhibition [11]	inhibition [12]	inhibition [13]	inhibition [14]	inhibition [15]	inhibition [16]	inhibition [17]	inhibition [18]	inhibition [19]	inhibition [20]
O=C(Nc1n[nH]c2cc(-c3cc(F)ccc3F)ccc12)C1CC1	10.1%	7.53%	18.3%	2.07%	7.89%	5.2%	9.61%	3.2%	13.2%	3.6%	14.1%	2.44%	0.71%	9.57%	10.3%	6.14%	10.3%	3.33%	2.9%	7.68%
Fc1ccc(-c2ncn(C3CCNCC3)c2-c2ccnc(Oc3ccc(Oc4ccccc4)cc3)n2)cc1	8.37%	3.69%	9.58%	0.69%	1.95%	2.85%	6.65%	2.74%	3.75%	2.57%	3.75%	2.37%	2.86%	3.19%	6.71%	2.36%	5.4%	3.16%	7.16%	15.6%
NC(=O)Cc1ccccc1Oc1nccc(-c2c(-c3ccc(F)cc3)ncn2C2CCNCC2)n1	1.69%	3.58%	7.12%	0.37%	0.79%	3.6%	2.14%	-0.19%	4.04%	3.93%	5.76%	1.11%	3.64%	5.56%	3.38%	5.79%	3.25%	2.51%	0.95%	3.81%
Fc1ccc(-c2c(-c3ccncc3)nc3n2CCS3)cc1	1.19%	4.27%	11.9%	1.59%	3.82%	3.55%	3.84%	2.1%	2.96%	1.36%	5.75%	1.6%	2.05%	10.7%	4.18%	1.13%	7.86%	3.1%	6.64%	3.14%
Clc1ccc(CNc2nccc(-c3cnn4ncccc34)n2)cc1	3.54%	4.87%	15.4%	0.87%	4.84%	0.55%	2.46%	1.98%	7.98%	3.92%	13.8%	0.01%	1.32%	-4.51%	2.8%	0.88%	5.75%	-0.76%	5.56%	-0.42%
COc1ccc(C2=C(N3CCc4ccccc43)C(=O)NC2=O)cc1	6.74%	4.56%	16.3%	5.15%	8.45%	7.16%	10.6%	5.61%	6.87%	5.31%	12.1%	2.66%	0.27%	11.7%	16%	9.66%	6.15%	5.21%	7.12%	6.21%
NS(=O)(=O)c1ccc(N/N=C2\C(=O)Nc3ccc(C(=O)NCCCn4ccnc4)cc32)cc1	21.6%	10.6%	54.2%	13%	57.8%	5.56%	12.4%	11.6%	47%	23.1%	68.9%	2.01%	2.76%	14.3%	20.9%	12.5%	51.9%	38.7%	76.2%	14.2%
NS(=O)(=O)c1ccc(N/N=C2\C(=O)Nc3ccc(-c4cnco4)cc32)cc1	18.5%	13.9%	49.8%	6.86%	40.8%	1.96%	13.9%	8.44%	46.8%	12.1%	50.4%	1.59%	1.95%	9.59%	19.7%	7.98%	29%	15%	54%	8.71%
COc1cc(Nc2ncc(-c3ccccc3)o2)cc(OC)c1OC	14.5%	17.7%	69.6%	9.16%	43%	27.4%	77.7%	35.7%	76.1%	23%	74.2%	0.5%	4.26%	-6.53%	5.39%	2.33%	15.5%	1%	16.2%	0.66%
CCS(=O)(=O)c1ccc(OC)c(Nc2ncc(-c3ccccc3Cl)o2)c1	8.58%	5.6%	16.2%	1.1%	4.35%	0.38%	5.02%	2.97%	15.1%	4.1%	28%	0.68%	4.99%	6.54%	45.2%	4%	8.62%	3.06%	21.2%	2.23%
CNC(=O)c1cncc(/C=C/c2c(C)cccc2C)c1	5.15%	8.57%	34.4%	0.09%	4.23%	0.35%	1.37%	21.3%	48%	7.03%	26.2%	1.71%	17.3%	-2.5%	-2.35%	4.57%	7.32%	-0.1%	6.46%	1.16%
Cc1ccc(C(=O)NC2CCC2)cc1-c1ccc(C(=O)NCC2CC2)cc1	3.12%	1.47%	4.53%	3.52%	0.66%	3.43%	3.17%	2.49%	5.32%	-0.12%	4.37%	1.45%	0.56%	4.2%	4.27%	7.54%	8.34%	4.17%	-0.01%	2.44%
CN(C)CCOc1ccc(-c2cc(-c3ccc4c(c3)CCC4=NO)c(-c3ccncc3)o2)cc1	-1%	3.05%	9.14%	0.21%	2.8%	-0.07%	2.19%	0.77%	4.25%	2.38%	9.14%	-1.02%	0.49%	-7.75%	0.57%	3.54%	1.85%	0.61%	1.37%	-1.98%
C[C@@H](Oc1cc(-n2cnc3ccc(OC4CCN(C)CC4)cc32)sc1C(N)=O)c1ccccc1Cl	40.8%	29.3%	69%	10.5%	53.6%	8.48%	58%	14.5%	65%	26.3%	70.8%	3.35%	3.66%	4.13%	11.7%	3.19%	16.5%	2.32%	15.8%	6.79%
CN(c1ccc(NC(=O)Nc2c(Cl)cccc2Cl)cc1)c1ccnc(Nc2cccc(CS(C)(=O)=O)c2)n1	89.9%	69.3%	86.6%	6.78%	28.6%	72.1%	97.5%	78.7%	91.2%	52.4%	77.7%	3.86%	14.5%	55.1%	29.7%	23.8%	48.6%	13.2%	41%	24.4%
FC(F)(F)c1cccc(Nc2nccc(-c3cnn4nc(-c5ccccc5)ccc34)n2)c1	0.42%	7.91%	42.6%	4.44%	33.6%	3.36%	9.98%	6.8%	39.2%	7.48%	37.1%	1.24%	0.8%	-1%	7.77%	0.18%	2.88%	3.76%	4.5%	3.91%
CS(=O)(=O)CCNCc1ccc(-c2ccc3ncnc(Nc4ccc(OCc5ccccc5)c(Br)c4)c3c2)o1	-1.75%	6.94%	12.7%	2.31%	4.09%	2.28%	5.56%	3.03%	5.85%	3.75%	7.34%	2.64%	3.25%	3.86%	10.1%	7.14%	4.94%	2.03%	4.43%	9.28%
O=C(Nc1ccc(Oc2ccc3[nH]c(NC(=O)c4ccccc4)nc3c2)cc1)Nc1cc(C(F)(F)F)ccc1F	63.9%	27.8%	78.4%	1.94%	8.54%	13%	83.1%	25.5%	79.4%	9.24%	31.1%	1.86%	2.1%	5.27%	14.2%	62.6%	90.2%	25.4%	78.7%	38.6%
CCc1nccc2c1nc(-c1nonc1N)n2CC	0.59%	5.23%	11.5%	2.48%	9.06%	2.57%	0.49%	0.72%	6.72%	2.42%	14%	0.24%	-0.39%	3.87%	0.03%	0.76%	9.96%	4.16%	1.71%	3.64%
NC(=O)c1ccc(Oc2nccc(-c3c(-c4ccc(F)cc4)ncn3C3CCNCC3)n2)cc1	9.48%	5.32%	10.6%	2.12%	4.3%	2.24%	6.2%	5.07%	7.97%	4.31%	6.41%	2.8%	4.67%	-0.03%	10.9%	1.55%	2.99%	2.2%	5.79%	3.11%
O=C1Nc2ccccc2/C1=C/Nc1ccc(-n2cncn2)cc1	30.9%	10.5%	45.5%	4.56%	24.2%	13.1%	67.2%	10.8%	44.8%	7.25%	33.4%	2.78%	3.04%	11.7%	24.7%	15.4%	48.6%	20.2%	67.3%	12.9%
c1ccc(-c2n[nH]cc2-c2ccnc(-c3ccc(OCCN4CCOCC4)cc3)c2)nc1	9.04%	20.1%	58.7%	18.6%	71%	5.25%	-0.97%	11.7%	55.5%	16.2%	52.2%	2.08%	0.63%	-9.86%	0.28%	8.77%	11.1%	6.56%	4.32%	10%
Fc1ccc(-c2ncn(CCCN3CCOCC3)c2-c2ccncc2)cc1	1.32%	6.11%	7.26%	2.37%	1.54%	1.55%	-0.15%	-0.24%	3.42%	-0.37%	6.02%	0.05%	-1.57%	0.29%	-0.89%	0.8%	2.72%	-0.64%	0.11%	2.85%
O=C(Nc1n[nH]c2nc(-c3ccc(O)cc3)c(Br)cc12)C1CC1	14%	25.9%	67.1%	12.8%	55.5%	7.49%	24.4%	19.7%	64.6%	12%	41.3%	14.7%	2.41%	9.91%	18.5%	11.8%	28.1%	5.98%	21%	12.1%
NCc1ccc(-n2c(-c3nonc3N)nc3cnccc32)cc1	8.78%	10.2%	18%	9%	16.1%	8.3%	17.7%	2.5%	8.66%	9.08%	37.3%	1.83%	1.83%	11.2%	9.24%	5.69%	7.7%	7.22%	9.65%	7.37%
COc1cc(Nc2ncc3c(C)nc(-c4cccc(Oc5ccccc5)c4)n3n2)cc(OC)c1OC	4.06%	3.72%	10.5%	2.21%	5.9%	1.26%	1.96%	1.43%	9.34%	0.58%	10.4%	0.9%	0.75%	5.25%	6.67%	4.22%	29.1%	8.26%	43%	3.87%
